Reference: PubChem BioAssay AID488969 (Vanderbilt High Throughput Screening Facility, 2010)
Over roughly 110,000 compounds, “z-score” has its median near -0.1; the highest 2% begin near 2. The sample holds the highest values, similar compounds and a random draw of the others, so the mix is not that of the screen. Calls of active or inactive are those of the source.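 The calls were made as follows: active = z-score in the third read window above 3 or below -3; inactive = the rest.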

The compounds below were run against Metabotropic glutamate receptor 8 (Rattus norvegicus) (UniProt P70579) (assay: mGluR8 Gi/Go-coupled signaling modulation – cell-based, rat, thallium flux, HTS, primary screen (AID 488969)). Conditions: HEK293 rat mGluR8, GIRK (G protein-gated inwardly rectifying potassium channel) thallium flux, FluoZin2; at 10 µM; stronger effect = higher value; submaximal glutamate (EC20) added with thallium.
Chain of Metabotropic glutamate receptor 8 (Rattus norvegicus) (P70579 whole entry, looked up): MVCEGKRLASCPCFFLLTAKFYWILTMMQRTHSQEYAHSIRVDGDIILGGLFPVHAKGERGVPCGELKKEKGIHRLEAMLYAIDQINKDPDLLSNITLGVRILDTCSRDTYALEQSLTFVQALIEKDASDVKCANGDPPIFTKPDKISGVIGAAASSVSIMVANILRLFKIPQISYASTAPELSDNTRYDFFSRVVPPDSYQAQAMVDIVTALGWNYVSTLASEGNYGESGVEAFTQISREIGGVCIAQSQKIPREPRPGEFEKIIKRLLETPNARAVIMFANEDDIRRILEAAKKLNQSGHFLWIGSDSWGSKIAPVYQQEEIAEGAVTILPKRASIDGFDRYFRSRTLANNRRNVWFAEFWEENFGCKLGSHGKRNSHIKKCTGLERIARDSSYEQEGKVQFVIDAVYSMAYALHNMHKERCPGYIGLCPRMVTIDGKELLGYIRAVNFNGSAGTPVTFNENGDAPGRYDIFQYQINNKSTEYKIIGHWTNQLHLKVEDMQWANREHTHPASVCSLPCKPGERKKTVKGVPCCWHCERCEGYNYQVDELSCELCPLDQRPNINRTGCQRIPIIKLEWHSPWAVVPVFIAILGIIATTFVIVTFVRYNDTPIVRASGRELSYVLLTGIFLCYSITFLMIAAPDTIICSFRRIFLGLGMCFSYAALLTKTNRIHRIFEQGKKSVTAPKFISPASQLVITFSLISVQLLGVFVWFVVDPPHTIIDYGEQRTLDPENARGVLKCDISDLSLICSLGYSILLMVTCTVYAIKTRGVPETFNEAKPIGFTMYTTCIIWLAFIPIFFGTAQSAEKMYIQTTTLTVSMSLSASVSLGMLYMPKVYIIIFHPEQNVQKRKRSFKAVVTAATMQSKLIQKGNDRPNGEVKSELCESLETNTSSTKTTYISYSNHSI
Cc1ccccc1-n1c(SCc2csc(Nc3ccccc3)n2)nnc1-c1cccnc1 gave a z-score of -0.897. Compound CC1=C(C)CC(C(=O)Nc2cccc(Cl)c2)C(C(=O)O)C1 (centres undefined) has a z-score of -0.289. With CCn1c(SCC(=O)N2CCCC2)nnc1-c1ccc(N)cc1 the z-score was 0.183. Compound COc1ccc(-c2nnc(-c3cccs3)o2)cc1OC has a z-score of -0.0864. COC(=O)C1=NN(C(=O)c2ccc(Cl)cc2)C(O)(c2ccccc2)C1 (centres undefined) was tested, and the z-score was 11.5 (active). CSc1nnc(CSCc2ccc(Cl)cc2Cl)n1-c1ccccc1 gave a z-score of -0.0778. Compound CC(C)NC(=O)c1ccccc1N(Cc1ccccc1)S(C)(=O)=O has a z-score of 0.373. In the case of C=CCNC(=S)NNC(=O)c1cccc(Br)c1, the z-score is reported as -0.0521. O=C(CN1C(=O)CCS(=O)(=O)c2ccccc21)Nc1cccc(F)c1 gave a z-score of -0.608. With O=C1CCC(/C=C/c2ccccc2)=NN1Cc1ccccc1Cl the z-score was -0.293. COc1ccc(-c2nsc3c(SCC(=O)Nc4cc(C)ccc4C)ncnc23)cc1 gave a z-score of 0.00156. In the case of COc1ccc(CCNC(=O)CCC(=O)N2CCN(S(=O)(=O)c3ccc(Cl)cc3)CC2)cc1OC, the z-score is reported as -0.0943. For NS(=O)(=O)c1ccc(CCNC(=S)Nc2ccccc2)cc1, the z-score was -0.217. CCn1c(NC(=O)C2CCCCC2)nc2ccccc21 gave a z-score of 0.0465. O=C(CSc1nc2c(sc3ccccc32)c(=O)n1Cc1ccccc1)NCC1CCCO1 (centres undefined) showed a z-score of 0.199. Work on O=C(COc1cccc2ccccc12)NNC(=O)CSCCO yielded a z-score of -0.199. With O=C(Nc1ccc(N2CCOCC2)cc1)C1CCCN(S(=O)(=O)c2ccccc2)C1 (centres undefined) the z-score was 0.446. Cc1nc2ccccn2c1C(=O)NN gave a z-score of 2.34. For CC(=O)c1sc(NC(=O)c2cc(-c3ccccc3)nn2-c2ccccc2)nc1C, the z-score was 3 (active). For CCCCn1nnc(NC(=S)NC(=O)c2ccc(-c3cccc(Cl)c3Cl)o2)n1, the z-score was 4.59 (active). COc1ccc(C/C(C)=N/NC(=S)Nc2ccc(C(C)C)cc2)cc1 was tested, and the z-score was 0.256. With CCCSc1nnc(-c2c[nH]c3ccccc23)n1C the z-score was 0.341. In the case of COc1ccc(C(=O)Cn2c(Br)nc3c2c(=O)n(C)c(=O)n3C)cc1OC, the z-score is reported as -0.137. CCNC(=O)c1ccccc1NC(=O)c1cccc(S(=O)(=O)N2CCC(C)CC2)c1 showed a z-score of -1.17. For Cc1ccc(NC(=O)COn2nnc3ccc(S(=O)(=O)N(C)C)cc32)cc1F, the z-score was 3.29 (active). Compound COc1ccc(C(=O)CSc2ccc(-c3ccccc3)nn2)cc1 has a z-score of -0.139. Work on Cc1nc(C)c(C(=O)Nc2ccccc2-c2ccccc2)o1 yielded a z-score of -0.0653. COC(=O)C1=C(C)OC(N)=C(C#N)C1c1ccccc1 (centres undefined) showed a z-score of -0.92. For O=C(c1cnn2c(C(F)(F)F)cc(-c3ccco3)nc12)N1CCCCCC1, the z-score was 2.24. CCCN=CC1=C(O)CC(c2ccccc2)CC1=O (centres undefined) showed a z-score of -0.493. Work on Cn1c(SCC(=O)NCc2ccc3c(c2)OCO3)nnc1-c1c[nH]c2ccccc12 yielded a z-score of -0.821. In the case of COc1ccc(C(C)N2CC34C=CC(O3)C(C(=O)OCC(C)C)C4C2=O)cc1 (centres undefined), the z-score is reported as 5.16 (active). Work on O=C(C1CCCN1S(=O)(=O)c1cccc2cccnc12)N1CCN(c2ccccc2)CC1 (centres undefined) yielded a z-score of -0.0642. CN1CCN(C(=S)NC(=O)/C=C/c2cccc3ccccc23)CC1 showed a z-score of 2.03. CCCCCn1ccc(=N)cc1 gave a z-score of 1.99. CCOC(=O)c1c(NC(=O)COc2cccc3c2CCN(CC)C3=O)sc2c1CCC2 was tested, and the z-score was -0.925. Cc1cc2nc(CCN(Cc3cccnc3)C(=S)Nc3ccccc3)[nH]c2cc1C was tested, and the z-score was 0.259. Compound CCc1nc(C)cn1S(=O)(=O)c1cc(C)c(OC)cc1C has a z-score of 0.289. With CCCCCCCC1CC(CSc2ncn[nH]2)OC1=O (centres undefined) the z-score was 5.73 (active). For Cc1nn(Cc2ccccc2)c(C)c1NC(=O)CCC(=O)O, the z-score was -0.119. Work on CC(C)OC(=O)n1c(=S)oc2ccccc21 yielded a z-score of -0.00387. CC(C)NC(=S)Nc1cccc2cnccc12 was tested, and the z-score was -0.271. O=C(NC(=S)Nc1c(Cl)ccc2nsnc12)c1ccco1 gave a z-score of -0.429. Cc1cccc(C)c1Nc1c(-c2ccsc2)nc2ncccn12 was tested, and the z-score was -0.464. For CCCCn1c(Cc2ccccc2)nnc1SCC(=O)N1CCOCC1, the z-score was -0.257. With CCOC(=O)Cc1csc(NC(=O)c2ccc(OC)c(OC)c2)n1 the z-score was 0.0105. In the case of CC(Oc1ccc(Cl)cc1Cl)C(=O)NCCN1CCOCC1 (centres undefined), the z-score is reported as 0.00607. In the case of N=C1/C(=C/c2cccn2-c2ccc([N+](=O)[O-])cc2)C(=O)N=C2SC=CN12, the z-score is reported as -0.214. CCn1c(O)c(N=NC2=NC(=O)CS2)c2cc(C)ccc21 showed a z-score of 2.24. CCOC(=O)Cc1csc(NC(=O)C2C3C=CC(C3)C2C(=O)O)n1 (centres undefined) gave a z-score of -0.0933. In the case of CC(C)c1nc2cc3ccccc3cc2[nH]1, the z-score is reported as 0.396. For CC(C)CCn1c(SCC#N)nc2c(sc3ccccc32)c1=O, the z-score was 5.93 (active). With CNc1nc(SCc2ccccc2Cl)nc2c1CCCC2 the z-score was -0.358. S=c1sc(SCCOc2ccccc2)nn1-c1ccccc1 gave a z-score of -0.317. Work on CCOn1c(=O)c(-c2ccc(Cl)cc2)[n+]([O-])c2ccccc21 yielded a z-score of 0.119. With COC(=O)N/N=C/c1ccc([N+](=O)[O-])o1 the z-score was -0.0263. With OC(CN1C2=NCCN2c2ccccc21)c1ccc(Br)cc1 (centres undefined) the z-score was 0.254. CNC(=O)N1CCN(C(=O)NC)CC1 gave a z-score of -0.168. In the case of CCOC(=O)C1=C(NC(=S)NC(=O)c2ccccc2)c2ccccc2CC1(C)C, the z-score is reported as 5.58 (active). Work on CN(CC(=O)Nc1cccnc1)S(=O)(=O)c1ccccc1 yielded a z-score of -0.0827. Cn1c(O)c(C=NCC2CCNCC2)c(=O)n(C)c1=O was tested, and the z-score was 0.695. In the case of O=C(Cn1nc(Cc2ccncc2)c2ccccc2c1=O)N1CCN(C(=O)c2ccco2)CC1, the z-score is reported as 3.76 (active). Compound Cc1cccc(NC(=S)NC(=O)/C=C/c2ccco2)n1 has a z-score of 0.626. Compound CCC1(O)CC(C(=O)OC)=NN1C(=O)c1ccccc1 (centres undefined) has a z-score of 0.602. Compound CCCC1CC(CSC(=N)N)OC1=O (centres undefined) has a z-score of -0.478. In the case of COc1ccc(NC(=O)Cn2c(=O)n(CC(=O)NCc3ccco3)c(=O)c3ccccc32)cc1, the z-score is reported as 0.213. CCOc1ccc(-c2[nH]ncc2-c2csc(C)n2)c(O)c1 was tested, and the z-score was -0.285. In the case of CCOC(=O)C1CCN(c2c(Nc3ccc4c(c3)OCCO4)c(=O)c2=O)CC1, the z-score is reported as -0.277. Compound COc1ccc(C(=O)NCCC2=CCCCC2)cc1OC has a z-score of -0.214. CCN1CCN(c2ncnc3c2cnn3-c2ccccc2)CC1 gave a z-score of 0.0325. Compound COC(=O)c1ccccc1NC(=O)C1CC(=O)N(c2ccc(C)cc2)C1 (centres undefined) has a z-score of -0.265. In the case of CC(=O)Nc1nc2ccc(-c3nc4ccccc4o3)cc2s1, the z-score is reported as 2.69. CCOc1ccc(-n2c(=S)sc3c(=O)[nH]c(SCC(=O)NC(C)CC)nc32)cc1 (centres undefined) was tested, and the z-score was -0.859. CCCN(CC1CC1)C(=O)COC(=O)c1[nH]c(C)c(C(=O)OCC)c1C gave a z-score of -0.372. For CCNC(=S)Nc1ccc(Cl)cc1Cl, the z-score was 0.108. In the case of CCC(=O)N1c2ccc(C)cc2C2=NNC(=S)NC21O (centres undefined), the z-score is reported as 3.09 (active). CCN(C(=O)CN1CCN(c2ccccc2)CC1)c1c(N)n(Cc2ccccc2)c(=O)[nH]c1=O was tested, and the z-score was -0.349. Work on C=CCNC(=S)Nc1ccc2nc(C)c(C)nc2c1 yielded a z-score of 0.0978. With COc1ccc(C(=O)N/N=C/c2cccc3cccnc23)cc1 the z-score was -0.417. Cc1ccc(NC(=O)c2ccc3c(c2)N(CC(=O)N2CCCCC2)C(=O)C(C)(C)O3)cc1 showed a z-score of -0.4. Work on O=C(CSc1nnc(-c2cnccn2)n1Cc1ccco1)c1ccccc1 yielded a z-score of 2.15. Compound COC(=O)COc1cc(Br)c(/C=C2/SC(=O)N(CC(=O)N3CCCC3)C2=O)cc1OC has a z-score of 0.0962. In the case of COC(=O)c1sc2nc(-c3ccco3)ccc2c1N, the z-score is reported as 2.53. Compound O=C(Cn1nnc(-c2ccccc2)n1)NCc1ccco1 has a z-score of 0.185. Work on O=C(CNC(=S)NC(=O)c1ccc(Cl)cc1)c1ccccc1 yielded a z-score of 1.87. For O=C1c2ccccc2NC(c2ccc(-c3ccc(Br)cc3)o2)N1O (centres undefined), the z-score was 3.36 (active). CCCOc1ccc(C(=O)N2CCCC2)cc1OC was tested, and the z-score was -0.411. Compound COc1ccc(-c2cc(C(=O)OCC(=O)N3CCCC3)c3ccccc3n2)cc1 has a z-score of -0.231. With C/C(CC(=O)NCC(C)C)=N\NC(=O)COc1cc(C)c(Br)cc1Br the z-score was 5.36 (active). In the case of COc1ccc(/C=C2/SC(=O)N(CC(O)Cn3c4ccccc4c4ccccc43)C2=O)cc1 (centres undefined), the z-score is reported as -0.167. Cc1cnc(NC(=O)CSc2ccccc2)s1 was tested, and the z-score was -0.175. Compound COc1ccc(NC(=O)C(=O)NCCC2=CCCCC2)c(OC)c1 has a z-score of -0.33. Cc1ccccc1CN1CCN(CC(=O)NCc2ccccc2)C1=O was tested, and the z-score was 0.0216. With O=C(Nc1ccccc1)c1cccc(C(F)(F)F)c1 the z-score was -0.053. With O=C(NC1CCCCC1)C(c1ccc(O)cc1)N(CC1CCCO1)C(=O)C1COc2ccccc2O1 (centres undefined) the z-score was 0.338. CC(C)c1ccccc1N=C1SCCN1C1CCS(=O)(=O)C1 (centres undefined) gave a z-score of 0.193. Compound Cc1ccc(NC(=O)COC(=O)C2CC3C=CC2C3)cc1S(=O)(=O)N1CCCCC1 (centres undefined) has a z-score of 2.02. Work on Cc1ccccc1Nc1nc(N)nc(CSc2nc3ccccc3c(=O)n2C)n1 yielded a z-score of 0.919. With O=c1c(-c2ccc(Cl)cc2)[n+]([O-])c2ccccc2n1O the z-score was 14 (active). In the case of O=C(NCc1ccc2c(c1)OCO2)C1CCN(Cc2cnn(-c3ccccc3)c2-n2cccc2)CC1, the z-score is reported as 3.14 (active). Cc1ccc(NC(=S)Nc2nc(CC(=O)Nc3ccccc3)cs2)cc1 gave a z-score of 0.0541. CN1C(=O)c2ccc(NC(=O)c3ccc(N4CCCCC4)c([N+](=O)[O-])c3)cc2C1=O gave a z-score of -0.139. For COc1ccc(S(=O)(=O)N(C)CC(=O)Nc2ccccc2OC)cc1, the z-score was -0.484. COc1ccc(OCC(=O)NC(=S)Nc2ccc(S(=O)(=O)Nc3cc(OC)nc(OC)n3)cc2)cc1 was tested, and the z-score was -0.254. In the case of C=CCN1C(=Nc2cccnc2)SCC1(O)c1ccc(C)cc1 (centres undefined), the z-score is reported as 2.38. CN(C)c1ccc(C(=O)Nc2nc3c(s2)CCCC3)cc1 was tested, and the z-score was 0.874. With CCCC(=O)O[C@@H]1C[C@@H](C)N(C(=O)c2ccccc2)c2ccc(C)cc21 the z-score was -0.411. For Cc1cc(C(=O)Nc2sc3c(c2C#N)CCC3)no1, the z-score was -0.0664. COc1ccc2[nH]c3c(Cl)ncnc3c2c1 was tested, and the z-score was -0.502. In the case of O=C(COC(=O)C12CC3CC(CC(C3)C1)C2)Nc1nc2c(F)c(F)c(F)cc2s1, the z-score is reported as -0.635. Cc1cccc(-n2cc(-c3ccc([N+](=O)[O-])cc3)[nH]c2=S)c1 showed a z-score of 0.401. Compound COn1c(=O)c(-c2cccs2)[n+]([O-])c2ccccc21 has a z-score of 1.16. COc1ccc(-c2cc(C(F)F)n3ncc(C(=O)N4CCN(C)CC4)c3n2)cc1 was tested, and the z-score was -0.201. CCOC(=O)C1CCCN(C(=O)CSCc2ccccc2)C1 (centres undefined) was tested, and the z-score was -1.22. CCCCNC(=O)c1ccccc1NC(=O)CN(c1ccccc1)S(=O)(=O)N(C)C gave a z-score of 2.11. For COc1cc(NC(=O)CN(C)Cc2ccc(OC(F)F)cc2)c(C)cc1[N+](=O)[O-], the z-score was -0.0913. With Cc1c(NC(=O)CCC(=O)N2CCCCC2)c(=O)n(-c2ccccc2)n1C the z-score was -0.244. CCOc1ccc(Cc2c(Cl)nc(SC)nc2N(C)C)cc1 was tested, and the z-score was -0.458. CC(=O)Nc1cccc2c1C(=O)NC2=O gave a z-score of 0.274. In the case of O=c1c2ccccc2nc(-c2ccccc2)n1/N=C/c1ccc([N+](=O)[O-])cc1, the z-score is reported as 6.71 (active). Compound Cc1ccccc1OCC(=O)O/N=C(\N)Cc1ccc(Cl)cc1 has a z-score of -0.483. Compound COc1ccc(NC(=O)CCS(=O)(=O)c2ccccc2)c(OC)c1 has a z-score of 0.256. With Cc1ccc(NC(=O)Cc2ccccc2Cl)cc1S(=O)(=O)N(C)C the z-score was 12.9 (active). O=C(Nc1cccc(O)c1)c1cc(-c2ccco2)on1 gave a z-score of -0.103.
